# The supplement of paper PMC6555819
# Columns and labels:
# Experiment in all cases: PBM binding z-score (relative to random genomic background probes); higher = stronger binding; sequences stand for … in GC…GCGATTGACAGCGTAGAATGAAGG
# [1] = test system: PPARg:RXRa DBDmut IVT, anti-RXR (DBD mutation: RXRa K156A/R161A, NR concentration 270 nM, RXRa partner concentration 90 nM)
# Summary of the method: (§1)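 Binding z-scores were set against random background probes. The data came from custom Agilent 4×180K protein-binding microarrays carrying double-stranded probes with 34-nt variable regions, incubated 1 h with ligand-free nuclear receptor dimers. Partner-specific antibodies detected binding, and scanned fluorescence was regression-normalized.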
# [2] = test system: PPARg:RXRa IVT, anti-PPARg (NR concentration 270 nM, RXRa partner concentration 90 nM)
# Summary of the method: as §1
# [3] = test system: PPARg DBDmut:RXRa IVT, anti-PPARg (DBD mutation: PPARg1 K132A/R137A, NR concentration 270 nM, RXRa partner concentration 90 nM)
# Summary of the method: as §1
# [4] = test system: PPARg DBDmut IVT, anti-PPARg (DBD mutation: PPARg1 K132A/R137A, NR concentration 270 nM)
# Summary of the method: as §1
# [5] = test system: PPARg homodimer (NR concentration 180 nM)
# Summary of the method: as §1
# [6] = test system: PXR:RXRa (NR concentration 270 nM, RXRa partner concentration 90 nM)
# Summary of the method: as §1
# [7] = test system: PXR homodimer (NR concentration 270 nM)
# Summary of the method: as §1
# [8] = test system: RARa:RXR (NR concentration 270 nM, RXRa partner concentration 90 nM)
# Summary of the method: as §1
# [9] = test system: RARa homodimer (NR concentration 270 nM)
# Summary of the method: as §1
# [10] = test system: RARb:RXRa (NR concentration 270 nM, RXRa partner concentration 90 nM)
# Summary of the method: as §1
Sequence,PBM binding z-score [1],PBM binding z-score [2],PBM binding z-score [3],PBM binding z-score [4],PBM binding z-score [5],PBM binding z-score [6],PBM binding z-score [7],PBM binding z-score [8],PBM binding z-score [9],PBM binding z-score [10]
ATCGAAAGGTCGACGAGGTTAGTATACACCGTTT,0.568,1.88,1.2,0.625,1.24,4.03,2.16,3.97,0.691,3.86
TCTTGTAGATCGAAGGTTAAGAAAGCCGAAGCCT,1.1,1.32,-0.629,-0.226,0.155,0.143,-0.658,0.948,-0.208,0.667
TCATATAGGTAAATGCTAGCTGAAAGTCCGATCT,3.73,1.89,0.625,1.15,0.314,0.592,0.27,0.762,0.642,0.242
CCGACTGGGGCATCAGGTTACCATAAGCCAGCCC,3.34,3.84,-0.621,-1.56,0.326,-0.505,-0.821,-0.109,-0.776,1.01
CTGGAAAGGTCGGTTGAGGTGAGTATACGGATAA,-0.117,0.957,-0.556,0.0614,0.799,3.21,-0.0647,2.05,0.351,2.89
CAGCCTAGGTCAGGCCCAGTATAGGAGGAACGTT,0.76,1.39,-0.686,-1.02,0.325,-0.0342,-0.609,0.588,-0.629,3.2
ATATGTAGGTTAAATCCGGGTCATTCAGGCTATG,7.28,7.3,2.58,2.7,2.38,4.32,1.9,4.3,0.415,2.51
TCTATTAGTTGATTAGGGCGACCGAAACAGCGGA,2.11,0.486,0.791,0.554,0.93,0.452,0.338,0.407,1.27,0.629
GGAGCGAGGGCAAAGTTGATAGCATCTGTCGACG,0.739,1.35,-0.304,-0.838,-0.183,0.839,-0.0464,1.21,-0.259,2.14
CGAACGAGTGCATGAGTTGATAGCAAATGCCGAT,-0.266,-0.442,-0.401,0.0555,-0.0589,0.62,0.717,0.133,-0.713,0.209
CGAGCTAGGTCAGAACAGGACAGTGAAGGATGAT,1.93,1.04,-1.14,-1.15,0.363,0.798,-0.245,0.682,-0.341,2.89
TCATCTAGGTAAAAGGTGAAAGTCGGTGTGGTAA,5.49,5.73,2.1,1.06,2.69,1.53,0.241,2.8,1.26,2.15
TCAGATAGGTAAAAGGTGAAAGTCGGTGTGGTAA,3.61,3.39,0.424,0.558,1.78,1.84,0.95,2.63,1.51,2.02
CGTCCAAGGTCAAAGCTAGGTCAGTGAAAGCATT,3.82,4.33,0.45,-0.526,5.95,5.09,1.62,6.21,1.19,5.31
TAGCCTAGGTCATGGGCCAGGATACCACGCGAAC,1.37,3.45,0.121,0.0645,0.888,1.54,-0.528,2.52,-0.123,3.8
TCTTGTAGATCAGCAGGTTAAGAGAGCTGGCCAA,1.29,0.366,-0.495,-0.454,-0.22,0.214,-0.483,0.282,-0.593,0.113
ATCTCTGGGTAAAGTTCAGTGAAAGATCGATAGA,1.98,2.87,0.904,1.34,1.32,2.12,1.91,1.55,1.47,2.73
CCTTACGGGTTAAGGTTATAGCACGGGTGGTACG,0.0868,0.867,-0.169,-0.202,0.702,1.16,0.325,1.85,0.517,1.8
ACTATTAGTTCACTTAGGGCAACCGATACGACGC,0.466,0.672,1.13,1.63,0.741,1.86,5.76,0.774,0.399,2.35
GTACCAAGGTGAATGGGTCGTTGATGAGTAGGCG,1.52,2.44,0.0637,-0.57,1.22,0.325,0.284,0.784,0.00879,1.64
GTATATAGGTAATACAAGGTGAAAGTCCGATTGT,5.56,5.62,2.12,2.34,1.29,0.792,0.761,1.95,1.09,0.593
ACTATTAGTTGAGACGAGGGCCACCGATAGGTTG,-0.292,0.0879,0.833,0.398,-0.375,-0.504,-0.253,-0.185,0.235,0.235
CCTATTAGTCGACCATAAGGGCAACCGAAGCTCG,0.311,-0.00504,0.93,-1.02,0.749,0.26,0.25,0.415,0.709,1.24
ACTAGTCGGTCAGCTGAGGTCACACACAATTCGG,3.9,3.98,0.395,0.525,3.35,5.95,2.63,4.69,2.2,4.16

Sequence,PBM binding z-score [1],PBM binding z-score [2],PBM binding z-score [3],PBM binding z-score [4],PBM binding z-score [5],PBM binding z-score [6],PBM binding z-score [7],PBM binding z-score [8],PBM binding z-score [9],PBM binding z-score [10]
CGAACTAGGTCAATGACAGGACAGTGAATAGTAA,8.25,7.96,1.69,1.41,1.62,1.12,-0.0371,1.75,0.354,3.64
TGTCAAATTTCAAAGGTAACGTAAGTATCCACAC,-0.296,1.37,1,1.11,0.532,0.473,0.33,0.98,0.848,1.04
ATCGAAAGGTCGTGAGGTGAGTATTCAGAAAGGC,0.173,2.36,0.908,0.365,1.83,3.37,0.136,4.62,0.587,4.08
CCGACTGGGCCAAAGGTTACCATACTCAGTACGA,3.77,5.5,0.219,-0.431,1.31,1.75,-0.189,3.1,0.224,2.22
AGAATGAGGTTATTAAGATTAGGGAATTGCGGTC,2.99,2.43,1.23,0.542,1.01,1.02,0.66,1.52,0.918,1.47
AGTCAAAGTTCATCTAGGTTACGTAAGATATGCT,1.81,4.48,1.59,1.1,2.63,5.66,10.7,4.25,1.94,4.99
TTACCCAGGTGAAGGTCGTTGATCCCTCTGTAGA,1.24,2.58,-0.304,-0.0545,0.499,1.12,0.0205,1.6,-1.08,1.23
CCTAGGAGGCCAATCTGGGTCACTCAAGGCTTGA,4.15,5.21,-0.00134,-1.3,0.591,1.97,-0.291,1.64,-0.236,1.94
CAAACTAGGTCAAAGGGCAAAGTCGAGCCAACCA,8.37,8.59,2.1,1.17,2.46,4.09,0.769,6.57,0.986,4.51
CAAACTAGCTCACCGGAAGGTCAAAGTCCGCATG,0.993,1.36,-0.25,0.542,2.25,3.37,1.23,3.64,0.685,3.17
AGAATGACGTTAAGATCAGGGAAACAGAATACAT,-0.994,-0.522,-0.562,0.191,-0.654,-0.527,0.305,-0.498,0.719,-0.268
CCTAACGGGTCACTCCAGGTTATAGCATCGGAGT,1.88,2.52,-0.282,-0.298,1.23,4.32,0.412,2.86,0.233,3.15
TCTGCTAGGTCAGTTGGTCAGATAACGAGCTGCC,2.68,3.15,0.782,0.323,0.482,0.274,-0.646,0.69,-0.432,3.36
AGTCAAAGTTCATCTAGGTAGCGTAAGATATGCT,0.422,2.98,1.02,1.02,2.55,4.98,6.74,3.75,1.85,4.8
TTACCAAGGTGAGCTGAGGACGTTGATCCAACTC,0.681,1.36,-0.327,-0.329,-0.722,2.25,-0.289,1.03,-0.906,1.05
AGTCAAAGTTCAGGACGAGGTAACGTATAGCACG,-0.0709,2.03,0.949,0.866,2.09,3.08,1.29,2.97,0.98,4.34
CGTCCAAGGTCAAGGTCAGTGAGAGAGACTCGAA,3.51,4.84,1.23,2.41,3.47,4.79,1.08,5.05,1.59,5.69
TAGCCTAGGTCATGCGGACCAGTATAGTGTCGGC,1.69,2.81,-0.0719,-0.526,0.843,1.31,-0.745,2.2,-0.507,3.65
TCGAGTAGGTTAGTCGGGGCTTTCAGCCAACATA,1.86,0.952,-1.71,-1.29,-0.983,-0.467,-0.898,-0.14,-1.19,0.0518
CCTCGGAGAACAGAAGGTCAGAGCTGTCCGCTTT,0.0999,-0.304,-1.44,-1.47,1.67,1.44,0.0963,1.92,0.634,2.42
CCTAGCAGGCCAATCTGGGTAACTCAAGGCTTGA,2.34,2.01,-1.19,-0.9,-0.78,-0.754,-0.707,-0.329,-0.678,-0.071
CGAACTAGGTCTAGGACAGTGAATCTCCGCACGC,2.28,1.58,-0.66,-0.934,-0.583,-0.626,-0.327,-0.766,-0.883,-0.221
GCCGCTAGGTCAACTGATGGTCAGCTAAAGCTCG,4.39,3.8,-0.418,-0.213,1.56,1.55,-0.4,3.04,0.102,4.35
TCTCGGAGGACACGAAATGTCAGAGCTCGACATC,1.31,-0.0738,0.273,-0.287,-0.365,-0.0137,-0.515,0.332,-0.679,1.56
